# Assay outcomes (PubChem BioAssay)
# Most compounds without a hit are left out; they make up all but 3.7% or so of the library.
# ANO1 block: TMEM16A chloride channel inhibitors, primary screen, cell-based, HTS. actives 1.2% (n = 310,000). normalized B-score (activity score, 25-100; higher = stronger inhibition) at 10 µM. Anoctamin-1 (Mus musculus), Q8BHY3. HEK293 TMEM16A/YFP iodide influx fluorescence, ionomycin;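 active = ratio plate-corrected score three or more library SD toward inhibition, starting fluorescence score within five deviations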;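 note: score derived from kinetic fluorescence span divided by baseline fluorescence per well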
# Target sequence (Q8BHY3 whole entry, looked up): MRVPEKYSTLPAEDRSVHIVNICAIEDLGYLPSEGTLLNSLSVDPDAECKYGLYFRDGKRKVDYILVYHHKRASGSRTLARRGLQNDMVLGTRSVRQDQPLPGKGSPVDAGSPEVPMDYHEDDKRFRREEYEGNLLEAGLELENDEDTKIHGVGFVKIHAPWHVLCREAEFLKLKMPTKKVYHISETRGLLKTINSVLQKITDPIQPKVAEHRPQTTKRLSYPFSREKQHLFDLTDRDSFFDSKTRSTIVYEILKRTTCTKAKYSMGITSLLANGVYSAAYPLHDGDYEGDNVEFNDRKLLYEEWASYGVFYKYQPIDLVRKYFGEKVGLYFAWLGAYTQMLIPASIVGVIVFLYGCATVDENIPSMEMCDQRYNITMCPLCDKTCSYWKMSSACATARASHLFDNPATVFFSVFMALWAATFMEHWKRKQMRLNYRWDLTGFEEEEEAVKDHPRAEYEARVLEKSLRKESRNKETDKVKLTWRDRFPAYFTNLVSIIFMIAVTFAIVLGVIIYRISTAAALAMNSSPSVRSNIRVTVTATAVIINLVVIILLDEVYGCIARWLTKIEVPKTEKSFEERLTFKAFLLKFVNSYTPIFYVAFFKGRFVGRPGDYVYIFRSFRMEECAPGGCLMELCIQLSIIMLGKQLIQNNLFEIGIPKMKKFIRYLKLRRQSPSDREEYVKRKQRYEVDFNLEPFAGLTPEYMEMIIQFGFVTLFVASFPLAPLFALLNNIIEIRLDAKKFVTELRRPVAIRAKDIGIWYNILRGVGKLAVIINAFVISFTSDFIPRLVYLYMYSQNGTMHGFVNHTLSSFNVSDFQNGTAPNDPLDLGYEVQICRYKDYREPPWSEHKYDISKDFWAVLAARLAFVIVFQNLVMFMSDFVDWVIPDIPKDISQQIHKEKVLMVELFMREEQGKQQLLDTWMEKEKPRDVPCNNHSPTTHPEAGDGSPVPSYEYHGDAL
# CHT PAM: CHT positive allosteric modulators, primary screen, cell-based, membrane potential dye, choline EC20. High affinity choline transporter 1 (Homo sapiens), Q9GZV3. CHT-expressing cells; hits give high values; LV-AA mutant CHT in HEK293 cells. B-score at 10 µM. actives 0.49% (n = 310,000). AID 488977, 2010;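 active = initial fluorescence not abnormally high and integrated response B-score, plate-corrected, over 3 SD above library mean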
# ANO1 activ: TMEM16A chloride channel activators or potentiators, primary screen, cell-based, HTS. actives 0.3% (n = 340,000). AID 623877, 2012. HEK293 TMEM16A/YFP-H148Q/I152L, iodide quench fluorescence; hits give low values. Anoctamin-1 (Mus musculus), Q8BHY3. B-score at 10 µM;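 active = fluorescence-ratio B-score plate-corrected deviation score at least 3 library SD below zero, with starting fluorescence score within 5 deviations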;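 note: channel opened by trigger with iodide after compound preincubation; score built on the fluorescence ratio of max minus min over baseline; more negative score means more quench and so TMEM16A activation or potentiation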
# GPR7 antag: GPR7 receptor antagonists, primary screen, cell-based, fluorescence, single concentration; Neuropeptides B/W receptor type 1 (Homo sapiens), P48145; GPR7-expressing cells, fluorescence antagonist assay; inhibition, % at 4.4 µM; actives 1.1% (n = 290,000); in the data active = inhibition above about 16%, passing the limit was not always enough;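 note: cells stimulated with the agonist NPW; 0% = agonist with vehicle and 100% = vehicle without agonist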
# Kir21 block: inhibitors of mouse Kir2.1 inward-rectifier potassium channel; Inward rectifier potassium channel 2 (Mus musculus), P35561; HEK293-Kir2.1, FluxOR thallium flux fluorescence; hits give low values; B-score at 10 µM; actives 0.85% (n = 310,000); AID 1672, 2009;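 active = fluorescence ratio B-score at or below minus 3 SD of library scores, with starting-brightness B-score within 2 SD, cut at about -4.2 in these data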;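 note: channel flux triggered by added potassium and thallium sulfate stimulus; B-score of peak minus minimum fluorescence over baseline after thallium stimulus; more negative B-score means stronger Kir2.1 block with less thallium influx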
# CHT block: inhibitors of human choline transporter CHT; High affinity choline transporter 1 (Homo sapiens), Q9GZV3; CHT-expressing cells, membrane potential dye, choline response; hits give low values; B-score at 10 µM; actives 0.86% (n = 310,000);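 active = B-score over 3 SD under the library average, and starting fluorescence ratio not unusually high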;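 note: choline stimulus applied at its EC90 after an EC20 pre-addition; B-score computed on integrated fluorescence ratio after choline addition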
# hERG inh: hERG channel inhibition, counter-screen for Kir2.1 inhibitor project, cell-based, thallium flux | shares compounds with Kir21 block | inhibition, % at 10 µM | actives 20% (n = 320) | AID 2236, 2010 | hERG-expressing cells;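 note: host cells are CHO cells stably expressing hERG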
# KCNK9 inh: KCNK9 channel inhibition, selectivity assay for Kir2.1 inhibitor project, cell-based; shares compounds with Kir21 block; KCNK9-expressing cells, ion flux inhibition; inhibition, % at 10 µM; actives 5% (n = 320)
# Kir21 ephys inh: mouse Kir2.1 channel blockers, Kir2.1 inhibitor project, cell-based, secondary, automated electrophysiology; shares compounds with Kir21 block; Kir2.1 cells, automated patch-clamp current inhibition; inhibition, % at 25 µM; actives 71% (n = 320)
# The depositor's hits bear a star; i = inactive; . = not tested or not shown. Unless noted, the rule behind the calls is not given here.
SMILES,ANO1 block,CHT PAM,ANO1 activ,GPR7 antag,Kir21 block,CHT block,hERG inh,KCNK9 inh,Kir21 ephys inh
Cc1ccc(NC(=O)C(c2ccccc2)N2CCN(C(=O)c3ccco3)CC2)cc1Cl (stereo not given),.,.,i,.,.,.,.,.,.
COc1ccc(CCC(C)NCc2cccc(Br)c2)cc1 (stereo not given),i,i,i,4,-11*,i,i,i,54%*
Cc1ccc(-n2cc(CN3CCC(O)(c4ccccn4)CC3)c(-c3ccc(F)cc3)n2)cc1,i,i,i,13,-0.07,i,.,.,.
CCCCN(CCCNC(=O)CN1C(=O)COc2ccc(S(=O)(=O)N3CCC(C)CC3)cc21)Cc1ccccc1,i,i,i,-5,-5.7*,i,i,i,i
N#Cc1cc[n+](CC(=O)c2ccc(NC(=O)c3ccccc3)cc2)cc1,i,i,i,-14,-0.24,i,.,.,.
O=C(CN1C(=O)NC(c2ccccc2)(c2ccccc2)C1=O)NCCNCCO,i,i,i,-12,-1.7,i,.,.,.
C=CCNCCCCOc1c(Cl)cc(C)cc1Br,i,i,i,-3,-9.3*,i,i,i,48%*
O=[N+]([O-])c1ccc(-c2nc3ccc([N+](=O)[O-])cc3[nH]2)cc1,i,i,i,5,0.33,i,.,.,.
COc1cccc(C(C)NC(=S)NCc2ccc(F)cc2)c1 (stereo not given),i,i,i,-1,-6.8*,i,i,31%*,43%*
Cc1ccc(O)c(CNCCNCc2cc(C)ccc2O)c1,i,i,i,.,-6.1*,i,i,i,51%*
COc1ccc2c(c1)CC(N1CCN(C)CC1)c1cc(OC)ccc1S2 (stereo not given),i,i,i,.,-2.9,i,.,.,.
O=C(Nc1cccc(Br)c1)c1cccc(OC(=S)N2CCOCC2)c1,i,i,i,1,0.09,i,.,.,.
COc1ccc(Br)cc1S(=O)(=O)N1CC(C)OC(C)C1 (stereo not given),i,i,i,-3,-6.2*,i,i,i,26%*
CN(C)CC/C=C1\c2ccccc2Sc2ccc(Cl)cc21,i,i,i,7,-8.1*,i,58%*,i,28%*
COC(=O)C1=C(C)N(Cc2ccccc2)C(=NCCc2ccccn2)N[C@H]1c1cccc(F)c1,i,i,i,12,-6.7*,i,i,i,3.0%*
Cc1ccc(NC2CCCN(C(=O)CSc3ccncc3)C2)cc1C (stereo not given),i,i,i,-6,-0.58,i,.,.,.
CCOc1cc(C)c(Cl)cc1S(=O)(=O)NCc1ccco1,i,i,i,2,-8*,i,i,i,31%*
CCn1cc(/C=C(\NC(=O)c2ccc(C)cc2)C(=O)NCCCN2CCOCC2)c2ccccc21,.,.,i,-4,0.94,.,.,.,.
O=S(=O)(Nc1ccccc1N1CCOCC1)c1ccc(F)c(Cl)c1,i,i,i,-8,-12*,i,i,i,2.6%*
Cc1coc2cc3oc(=O)c(Cc4ccccc4)c(C)c3cc12,i,i,i,-1,1.1,i,.,.,.
COc1ccccc1CCNS(=O)(=O)CCNC(=O)c1ccc2c(c1)OCO2,i,i,i,.,-1.8,i,.,.,.
Cc1ccc(S(=O)(=O)CCCS(=O)(=O)c2ccc(C)cc2)cc1,i,i,i,-10,-5.7*,i,i,i,17%*
O=C(NCCc1ccc(Cl)cc1)C1(c2ccccc2)CC1,i,i,i,2,-9.5*,i,i,i,44%*
Cc1ccc2nc(CCCc3nc4ccc(C)cc4[nH]3)[nH]c2c1,.,.,i,-10,-8.6*,.,i,i,i
COc1ccc(C(=O)CN2Cc3ccccc3C2=N)cc1,i,i,i,-10,-11*,i,65%*,i,i
SMILES,ANO1 block,CHT PAM,ANO1 activ,GPR7 antag,Kir21 block,CHT block,hERG inh,KCNK9 inh,Kir21 ephys inh
Nc1nc(C2CCCN2S(=O)(=O)c2ccc(Cl)cc2)cs1 (stereo not given),i,i,i,-16,-6.6*,i,i,i,14%*
Cc1ccc(-n2c(C(C)C)nc3oc4ccccc4c(=O)c3c2=O)cc1,i,i,i,-14,-0.93,i,.,.,.
Cc1ccc(S(=O)(=O)NCCNc2ccc([N+](=O)[O-])cc2C(F)(F)F)cc1,i,i,i,13,-1.4,i,.,.,.
COc1ccc(Cn2nnc(C(=O)Nc3ccc(F)cc3)c2N)cc1,i,i,i,34,-0.54,i,.,.,.
Nc1nc(C2CC2)c(Sc2sc(N)nc2C2CC2)s1,i,i,i,7,-8.2*,i,i,i,6.1%*
CCOCc1cn(CC(=O)c2ccc([N+](=O)[O-])cc2)c(C)nc1=N,i,i,i,-5,3.1,i,i,i,i
COc1ccc(F)cc1S(=O)(=O)N1CC(C)CC(C)C1 (stereo not given),i,i,i,-1,-6.2*,i,i,i,37%*
CCN(CC)CCNC(=O)c1ccc(NC(=O)c2cccc(-n3cnnn3)c2)cc1,i,i,i,.,0.74,i,.,.,.
CCCc1cc(=O)[nH]c(SCC(=O)Nc2cccc3ccccc23)n1,i,i,i,-8,0.71,i,.,.,.
O=C(OCc1nc2ccsc2c(=O)[nH]1)c1ccco1,i,i,i,.,0.31,i,.,.,.
CCOC(=O)C1CCN(Cc2c(O)ccc3ccccc23)CC1,i,i,i,-6,-7.6*,i,i,i,4.0%*
COc1cc(CNCCc2ccc(F)cc2)ccc1OCc1ccc(Cl)nc1,i,i,i,15,-8.2*,-5.9*,59%*,i,56%*
O=C(Nc1ccc(Cc2ccncc2)cc1)c1ccc(S(=O)(=O)N2CCOCC2)cc1,i,i,i,15,-0.51,i,.,.,.
CN(C)c1ccnc2sc3c(SCc4ccc(Cl)cc4)ncnc3c12,i,i,i,-8,0.02,i,.,.,.
O=S(=O)(c1ccccc1F)N1CCCc2ccccc21,i,i,i,-15,-6.1*,i,i,i,32%*
